PubChem BioAssay (NCATS)
Results filed as inconclusive are left out. Activity calls are given as the source filed them. Unless noted, calls come from the whole dose curve; as a rule, active = well fitted curve in the direction sought with a large enough effect; inconclusive = small, poorly fitted or top-dose-only effect, or another doubt; inactive = no such curve, though single readings can be large; an effect the other way counts as inactive or inconclusive.

How the values were obtained:
[1] = High-throughput drug toxicity screening in the BPDCN cell line Gen2.2 (AID 1224824; call rule not given here;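 note: cells exposed to compounds for 48 h before reading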); settings: Gen2.2 BPDCN cells; at 45.8 µM (top of the series) unless noted
Procedure, shortened: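 Gen2.2 cells, 500 per well in phenol red-free RPMI with 10% FBS, exposed to compounds 48 h at 37 C, 5% CO2; viability by CellTiter-Glo luminescence. Percent activity scaled to DMSO (100%) and 9.2 uM bortezomib final (0%).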

[2] = High-throughput drug toxicity screening in the BPDCN cell line Cal-1 (AID 1224825; call rule not given here); settings: Cal-1 BPDCN cell viability, qHTS; at 45.8 µM (top of the series) unless noted
Procedure, shortened: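 CellTiter-Glo luminescence after 48 h compound exposure; percent activity scaled with DMSO as 100% and bortezomib (9.2 uM final) as 0%. Cal-1 cells seeded at 500/well in RPMI, 10% FBS, no phenol red.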

[3] = qHTS assay for measurement of the activity of small molecule inhibitors on Zika virus induced Caspase-3 activity in human iPSC derived neural progenitor cells (hNPCs) (AID 1224857); note: % of control where 0% means no effect; nearly all actives have a fitted effect of over 65% in size
Procedure, shortened: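 Human iPSC-derived neural progenitor cells pretreated 1 hr with compounds, then infected with Zika virus (2 FFU/cell) for 6 hours at 37 C. Caspase-3/7 measured by Caspase-Glo luminescence; % inhibition calculated from induction scaled to uninfected (0%) and infected (100%) wells.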

[4] = qHTS assay for measurement of the activity of small molecule inhibitors on Zika virus induced Caspase-3 activity in human astrocytoma cells (AID 1224859);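 note: plate controls were ZIKV-infected untreated cells for no effect and uninfected cells for full effect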
Procedure, shortened: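 SNB-19 astrocytoma cells, 250/well, pretreated 1 h with compounds, then Zika virus at 2 FFU/cell for 6 h at 37 C; Caspase-Glo 3/7 luminescence after 30 min; percent inhibition normalised to uninfected and infected controls.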

[5] = qHTS Screen of the MIPE 4.0 Collection Against Ewings Sarcoma (RDES) (AID 1259252); note: nearly all actives have a fitted effect of over 35% in size; note: potency is the fitted concentration of half-maximal effect
Procedure, shortened: (§1)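 Viability screen: 48 h incubation at 37C, 95% humidity, 5% CO2 with serially titrated compound, followed by CellTiter-Glo readout.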

[6] = qHTS Screen of the MIPE 4.0 Collection Against Ewings Sarcoma (TC71) (AID 1259253); note: nearly all actives have a fitted effect of over 40% in size; note: potency is the fitted concentration of half-maximal effect
Procedure, shortened: as §1

[7] = qHTS Screen of the MIPE 4.0 Collection Against Ewings Sarcoma (EW8) (AID 1259255); note: nearly all actives have a fitted effect of over 35% in size; note: potency is the fitted concentration of half-maximal effect;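 for viability: 100% = DMSO-treated cells and 0% = medium-only wells without cells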
Procedure, shortened: as §1

[8] = qHTS Screen of the MIPE 4.0 Collection Against Ewings Sarcoma (TC32) (AID 1259256); note: nearly all actives have a fitted effect of over 45% in size; note: potency is the fitted concentration of half-maximal effect
Procedure, shortened: as §1

[9] = qHTS assay to identify small molecule inhibitors of chordoma cells - UCH-1 (AID 1259355); note: % is set by controls: 0 for no effect and ±100 for the full control effect; nearly all actives have a fitted effect of over 55% in size
Procedure, shortened: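 Screening used approved and investigational drugs in 15-point titration against 800 seeded cells per well. A fixed combination of auranofin with camptothecin, doxorubicin, rubitecan and topotecan followed compound addition, and growth was scored by CellTiter-Glo after 48hr.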

[10] = qHTS assay to identify small molecule inhibitors of chordoma cells - UCH-2 (AID 1259356); note: % is set by controls: 0 for no effect and ±100 for the full control effect

SMILES	cell viability, % of control (lower = more cytotoxic) [1]	viability (% of control) [2]	Potency [3]	Potency [4]	Potency [5]	Potency [6]	Potency [7]	Potency [8]	Potency [9]	outcome [10]
CS(=O)(=O)c1cccc(CNc2nc(Nc3ccc4c(c3)CCC(=O)N4)ncc2C(F)(F)F)c1	13.6%	7.96%	inactive	inactive	20.9 µM (active)	16.6 µM (active)	13.2 µM (active)	11.8 µM (active)	–	–
O=C(C=Cc1ccc(/C=C/C(=O)Nc2ccc(C3=NCCN3)cc2)cc1)Nc1ccc(C2=NCCN2)cc1	203%	104%	inactive	inactive	inactive	inactive	inactive	inactive	–	–
Cc1ccccc1C(C(=O)NC1CCCC1)N(C(=O)Cn1cnc2ccccc21)c1cccc(F)c1 (stereo unspecified)	30.2%	102%	inactive	inactive	–	–	–	–	–	–
CS(=O)(=O)Oc1ccc2c(NC(N)=O)c(C(=O)c3ccc(Cl)cc3Cl)oc2c1	153%	13.2%	inactive	inactive	11.8 µM (active)	14.8 µM (active)	23.5 µM (active)	–	–	–
Cc1cccc(-c2[nH]c(C(C)(C)C)nc2-c2ccc3nccnc3c2)n1	391%	15.5%	inactive	inactive	16.6 µM (active)	26.4 µM (active)	23.5 µM (active)	20.9 µM (active)	–	–
COc1cc2nccc(Oc3ccc(NC(=O)NC4CC4)c(Cl)c3)c2cc1C(N)=O	10.1%	5.43%	inactive	inactive	0.833 µM (active)	1.05 µM (active)	0.469 µM (active)	1.05 µM (active)	–	–
NC(=O)c1ccc(-c2nc(-c3ccc4c(c3)OCO4)c(-c3ccccn3)[nH]2)cc1	624%	113%	inactive	inactive	inactive	14.8 µM (active)	16.6 µM (active)	inactive	–	–
O=C(NOC[C@H](O)CO)c1ccc(F)c(F)c1Nc1ccc(I)cc1F	14.5%	41.6%	inactive	inactive	23.5 µM (active)	–	–	–	–	–
CCCn1c(=O)c2[nH]c(C34CC5CC3C[C@@H](C5)C4)nc2n(CCC)c1=O	214%	125%	inactive	inactive	–	–	–	–	–	–
CCN(c1ccccc1)c1cc(NC)[n+](C)c(C)n1	138%	119%	inactive	inactive	7.43 µM (active)	inactive	inactive	16.6 µM (active)	–	–
S=C(NCc1ccc2c(c1)OCO2)N1CCN(c2ncnc3c2oc2ccccc23)CC1	387% [at 92.2 µM]	56.7% [at 92.2 µM]	inactive	inactive	1.91 µM (active)	7.62 µM (active)	4.81 µM (active)	12.1 µM (active)	–	–
CCCCCCCc1ccc(CCc2cccc(O)c2C(=O)O)cc1	161%	66.1%	inactive	inactive	18.7 µM (active)	16.6 µM (active)	–	–	–	–
NC(=O)C1CCCc2c1[nH]c1ccc(Cl)cc21 (stereo unspecified)	67%	67.2%	inactive	inactive	6.62 µM (active)	–	–	–	–	–
COc1c(Cl)cc2c([nH]c3cnccc32)c1NC(=O)c1cccnc1C	41.9%	77.1%	inactive	inactive	0.59 µM (active)	–	–	–	–	–
CCOc1cc(N2CCC(O)CC2)ccc1Nc1ncc2c(n1)N(C)c1ccccc1C(=O)N2C	6.39%	2.19%	inactive	inactive	20.9 µM (active)	16.6 µM (active)	23.5 µM (active)	16.6 µM (active)	–	–
O=C(C1CC1)N1CC[C@@H](Cn2c(-c3ccc(-c4ccc5occc5c4)cc3)nc3cnccc32)C1	133%	95.4%	inactive	inactive	inactive	16.6 µM (active)	13.2 µM (active)	inactive	–	–
CCn1c(-c2nonc2N)nc2cnc(Oc3cccc(NC(=O)c4ccc(OCCN5CCOCC5)cc4)c3)cc21	84.4%	33.2%	inactive	inactive	5.9 µM (active)	13.2 µM (active)	11.8 µM (active)	5.9 µM (active)	–	–
CCOc1ccc(Cc2cc([C@@H]3O[C@H](CO)[C@@H](O)[C@H](O)[C@@H]3O)ccc2Cl)cc1	55.1%	19.9%	inactive	inactive	–	–	–	–	–	–
O=C(Nc1cccnc1)N1CCC(Cc2cccc(Oc3ccc(C(F)(F)F)cn3)c2)CC1	147%	52.7%	inactive	inactive	18.7 µM (active)	16.6 µM (active)	–	–	–	–
Cc1cc(-c2ccc(CC(=O)Nc3ccc(-c4cccnc4)cc3)cc2)ccn1	255%	20.4%	inactive	inactive	20.9 µM (active)	16.6 µM (active)	18.7 µM (active)	–	–	–
CC(C)(N)C(=O)N[C@H](COCc1ccccc1)C(=O)N1CCC2(CC1)CN(S(C)(=O)=O)c1ccccc12	14.7%	71%	inactive	inactive	20.9 µM (active)	29.6 µM (active)	20.9 µM (active)	–	–	–
COCC(=O)NCC=Cc1ccc2ncnc(Nc3ccc(Oc4ccc(C)nc4)c(C)c3)c2c1	222%	20.7%	inactive	inactive	20.9 µM (active)	23.5 µM (active)	–	–	–	–
COc1ccc2c3n(c(=NC(=O)c4cccnc4)nc2c1OC)CCN3	9.57%	12.7%	inactive	inactive	2.09 µM (active)	10.5 µM (active)	20.9 µM (active)	8.33 µM (active)	–	–
CN(C)C(=O)c1ccc(S(=O)(=O)c2ccc(NC(=O)[C@@](C)(O)C(F)(F)F)c(Cl)c2)cc1	41.1%	20.3%	inactive	inactive	20.9 µM (active)	18.7 µM (active)	inactive	–	–	–

SMILES	cell viability, % of control (lower = more cytotoxic) [1]	viability (% of control) [2]	Potency [3]	Potency [4]	Potency [5]	Potency [6]	Potency [7]	Potency [8]	Potency [9]	outcome [10]
COc1cccc2cc(-c3nc(C4CCC(C(=O)O)CC4)n4ncnc(N)c34)[nH]c12 (stereo unspecified)	5.49%	21%	inactive	inactive	0.833 µM (active)	0.662 µM (active)	0.526 µM (active)	0.526 µM (active)	–	–
CCN(CC)CCCC(C)Nc1nc(C)cc(Nc2ccc3nc(C)cc(N)c3c2)n1 (stereo unspecified)	55.4%	74.8%	inactive	inactive	inactive	inactive	–	–	–	–
OCCC#Cc1nc(-c2ccc(F)cc2)c(-c2ccncc2)n1CCCc1ccccc1	98.7%	18.4%	inactive	inactive	–	–	–	–	–	–
CC(=O)NC(C)c1ccc(Oc2ccc(OC(C)C)cc2)cc1 (stereo unspecified)	281%	98.5%	inactive	inactive	inactive	8.33 µM (active)	6.62 µM (active)	inactive	–	–
O=C(Nc1ccc(F)c(C(F)(F)F)c1)Nc1nnc(-c2ccncc2)s1	131%	101%	inactive	inactive	–	–	–	–	–	–
Cc1c(CN2CCN(C(=O)C(C)C)CC2)sc2c(N3CCOCC3)nc(-c3cnc(N)nc3)nc12	2.32%	3.99%	inactive	inactive	0.0833 µM (active)	0.148 µM (active)	0.105 µM (active)	0.0662 µM (active)	–	–
COc1cc2c(cc1OC)CN(CCc1ccc(NC(=O)c3cccc4c(=O)c5cccc(OC)c5[nH]c34)cc1)CC2	238%	104%	inactive	inactive	10.5 µM (active)	20.9 µM (active)	–	–	–	–
CNC(=O)c1ccc(C)c(-n2c(C)cc(OCc3ccc(F)cc3F)c(Br)c2=O)c1	140%	94.3%	inactive	inactive	–	–	–	–	–	–
COc1cc(Oc2ccnc3cc(OC)c(OC)cc23)ccc1NC(=O)NC(C)c1nccs1 (stereo unspecified)	98.9%	32.2%	inactive	inactive	–	–	–	–	–	–
C[C@]12CC[C@H](O)CC1=CC[C@@H]1[C@H]2CC[C@]2(C)C(c3cccnc3)=CC[C@H]12	60.5% [at 23.2 µM]	98.4% [at 23.2 µM]	inactive	inactive	inactive	inactive	inactive	–	–	–
Oc1cccc(-c2nc(N3CCOCC3)c3oc4ncccc4c3n2)c1	8.19% [at 92.2 µM]	17.8% [at 92.2 µM]	inactive	inactive	0.96 µM (active)	0.152 µM (active)	0.429 µM (active)	0.0762 µM (active)	–	–
Cn1cnc([N+](=O)[O-])c1Sc1ncnc2nc[nH]c12	16.2%	93.1%	inactive	inactive	2.64 µM (active)	1.18 µM (active)	4.69 µM (active)	3.32 µM (active)	inactive	inactive
Nc1nc2c(ncn2COCCO)c(=O)[nH]1	126%	34.4%	inactive	inactive	inactive	inactive	inactive	inactive	inactive	inactive
C1COC(NC(C2CC2)C2CC2)=N1	33.1%	53.6%	inactive	inactive	inactive	inactive	inactive	inactive	inactive	inactive
Cc1cc2c(F)c(Oc3ncnn4cc(OC[C@@H](C)O)c(C)c34)ccc2[nH]1	249%	71.2%	inactive	inactive	2.35 µM (active)	13.2 µM (active)	20.9 µM (active)	20.9 µM (active)	–	–
Cc1cnc(NC(=O)C2=C(O)c3ccccc3S(=O)(=O)N2C)s1	60.9%	96.3%	inactive	inactive	inactive	inactive	inactive	inactive	inactive	inactive
CC(C)(Sc1ccc(CCN(CCCCC2CCCCC2)C(=O)NC2CCCCC2)cc1)C(=O)O	75.1%	7.76%	inactive	inactive	14.8 µM (active)	inactive	–	18.7 µM (active)	–	–
O=C1CCc2cc(OCCCCc3nnnn3C3CCCCC3)ccc2N1	137%	84.4%	inactive	inactive	inactive	inactive	inactive	inactive	inactive	inactive
O=S(=O)(N=Cc1c(O)ccc2ccccc12)c1cccs1	98%	45.4%	inactive	inactive	0.105 µM (active)	1.66 µM (active)	7.43 µM (active)	0.372 µM (active)	–	–
c1ccc([C@H]2CN3CCSC3=N2)cc1	200%	116%	inactive	inactive	inactive	inactive	inactive	inactive	inactive	inactive
CC(C)NCC(O)COc1ccc(COCCOC(C)C)cc1 (stereo unspecified)	123%	113%	inactive	inactive	inactive	inactive	inactive	inactive	inactive	inactive
Cc1c(CCOc2ccc(C(=O)O)cc2)c2cc(Cl)ccc2n1C(c1ccccc1)c1ccccc1	222%	96.5%	inactive	inactive	18.7 µM (active)	16.6 µM (active)	14.8 µM (active)	10.5 µM (active)	–	–
CCc1cc(Nc2nccc(-c3c(-c4ccc(OC)c(C(=O)Nc5c(F)cccc5F)c4)nc4ccccn34)n2)c(OC)cc1N1CCC(N2CCN(S(C)(=O)=O)CC2)CC1	179%	79.3%	inactive	inactive	26.4 µM (active)	18.7 µM (active)	–	16.6 µM (active)	–	–
NC[C@H](O)c1ccc(O)c(O)c1	132%	96.3%	inactive	inactive	inactive	inactive	inactive	inactive	inactive	inactive
